# Screening data from PubChem.
# Rows were chosen to be rich in hits. Some 21% of all compounds tested hit in one or more screens of this group.
# NS1 inh: qHTS Assay for Inhibitors of Influenza NS1 Protein Function; Potency, µM (highest dose often 46.1 µM); hit rate 0.4% among 270,000; calls by dose curve; also: actives are rising curves; nearly all actives have a fitted effect of over 50% in size
#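 Compounds were scored for reversing the slow growth caused by influenza A NS1 in S. cerevisiae, measured by optical density at 600 nm. Assay medium contained 2% galactose at pH 6.0; NS1-free yeast of the same strain were the positive control.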
# Pf growth 48h: Primary qHTS for delayed death inhibitors of the malarial parasite plastid, 48 hour incubation. AID 504832, 2011. P. falciparum luciferase growth in erythrocytes, 48 h. Potency, µM (top dose mostly 28.7 µM), most hits filed as inhibitors. hit rate 5.9% among 310,000
#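 Cell-based growth assay: transgenic P. falciparum expressing firefly luciferase, cultured in red cells within RPMI 1640 containing 0.5% w/v Albumax, 24 mM bicarbonate and gentamycin. A drop in luciferase activity indicates inhibition.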
# Sm TGR block: qHTS Assay for the Inhibitors of Schistosoma Mansoni Peroxiredoxins; Potency, µM (doses to about 114 µM), most hits filed as inhibitors; AID 485364, 2010; hit rate 3% among 360,000; Schistosoma mansoni thioredoxin glutathione reductase (TGR), Q962Y6; purified TGR, DTNB reduction, TNB absorbance 405 nm; also: nearly all actives have a fitted effect of over 60% in size
#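 First, TGR (20 nM dispensed) and NADPH were mixed with compound. Second, a 15 min room-temperature incubation followed. Third, further NADPH and then DTNB were added to start the reaction. Finally, TNB absorbance was monitored kinetically.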
# CHX counter: Cycloheximide Counterscreen for Small Molecule Inhibitors of Shiga Toxin; cell reporter, cycloheximide protein synthesis inhibition counterscreen; max response, %; hit rate 12% among 300,000; AID 2314, 2010; in the data active = max response mostly above about 13%, no sharp cut-off; inactive = mostly below about 14%; also: read at 38.3 µM for the half of the compounds with a filed dose
# Shiga inhibitor: A qHTS for Small Molecule Inhibitors of Shiga Toxin | Vero cells, Shiga toxin protein synthesis inhibition reporter | inhibition, % at 38.7 µM | hit rate 9.2% among 290,000 | AID 2315, 2010; in the data active = inhibition mostly above about 28%, no sharp cut-off; inactive = mostly below about 43%
# Pf growth 96h: Primary qHTS for delayed death inhibitors of the malarial parasite plastid, 96 hour incubation | P. falciparum luciferase reporter growth, 96 h | Potency, µM (top dose mostly 28.7 µM), actives largely listed as inhibitors | hit rate 6.9% among 320,000 | AID 504834, 2011
#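 Compounds incubated with erythrocytes infected by luciferase-expressing P. falciparum (2% hematocrit, 0.05% parasitemia final) for 96 hours, 37 C in 5% CO2. Growth inhibition scored as decreased luciferase luminescence.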
# Numbers stand for hits; . = inactive; ? = inconclusive; / = no result shown; [ ] = remark or other dose. Unless noted, calls follow the shape of the dose curve; as a rule, active = well fitted curve in the direction sought with a large enough effect; inconclusive = small, poorly fitted or top-dose-only effect, or another doubt; inactive = no such curve, though single readings can be large; an effect the other way counts as inactive or inconclusive.
SMILES,NS1 inh,Pf growth 48h,Sm TGR block,CHX counter,Shiga inhibitor,Pf growth 96h
CC1=C(C(=O)Nc2ccccc2)C(c2ccco2)C(C#N)=C(SCc2ccccc2)N1 (configuration not stated),.,8.3µM,.,.,.,/
COc1ccc2c(CC(=O)Nc3ccc(C)cc3)coc2c1,/,/,.,/,/,/
Cc1ccc(OCC(=O)N2CCN(c3nnc(-c4ccc(C)cc4)c4ccccc34)CC2)cc1,.,/,.,.,.,2.9µM
CN(C)C(=O)Oc1ccc([N+](=O)[O-])cc1,/,.,.,.,.,.
CCN(C(=S)Nc1cccnc1)c1cccc2ccccc12,.,?,?,.,.,?
CCCCOC(=O)CCc1nc2ccccc2[nH]1,.,/,.,.,.,.
O=S(=O)(c1cccc(-c2n[nH]c(=S)n2C2CCCC2)c1)N1CCOCC1,/,.,.,.,.,.
CC(=O)c1ccc(Nc2c3c(c(C#N)c4nc5ccccc5n24)CCC3)cc1,.,3.29µM,.,.,.,.
O=C(Nc1nccs1)C1Cc2ccccc2CN1S(=O)(=O)c1ccc(F)cc1 (configuration not stated),.,.,.,48,94,.
Nc1ncnc2c1nc(Sc1ccc(Cl)cc1)n2[C@H]1O[C@@H]2COP(=O)(O)O[C@H]2[C@@H]1O,.,/,/,/,/,/
COCCNC(=O)c1ccc(CN2CCc3ccccc3C2)cc1,.,.,.,.,.,?
CC(C)Oc1ccccc1C1Nc2ccccc2C(=O)N1c1ccc2c(c1)OCCO2 (configuration not stated),.,.,.,54.0,71.1,/
Cc1ccc(S(=O)(=O)NC(C)(C)C)cc1C(=O)OCC(=O)N1CCCC1=O,/,.,.,/,/,.
CC(/C=C1\SC(=O)N(CC(=O)Nc2ccc(O)cc2)C1=O)=C\c1ccccc1,?,.,.,.,40,.
COc1ccc(N2CCN(C(=O)CN(C)S(=O)(=O)c3cc(C)ccc3OC)CC2)cc1,.,?,/,.,.,.
COCCN=C1OC(=O)N2C(=O)C3=C4[C@@H](C[C@H]5C(=O)N(c6ccccc6)C(=O)[C@H]5[C@H]4[C@@]12Cc1ccccc1)[C@H]1C(=O)N(c2ccccc2)C(=O)[C@H]1[C@H]3C,.,?,.,.,.,?
CCC(=O)NC(c1ccc(C)cc1)c1ccc2cccnc2c1O (configuration not stated),.,4.7µM,.,.,.,.
O=C(NC(=S)Nc1ccc(CN2CCOCC2)cc1)c1cccc(F)c1,.,.,?,22,.,.
Cc1ccc2c(c1)c(CC(NC(=O)c1ccccc1Oc1ccccc1)C(=O)O)cn2C(=O)OCc1ccccc1 (configuration not stated),/,/,/,.,.,/
CCOc1ccc(CCNC(=O)CCCn2c(=O)c3cccn3c3cccnc32)cc1,/,/,.,/,/,/
COc1ccccc1NC(=O)c1sc2nc(C)c(C(=O)Nc3ccc(C)cc3C)c(-c3ccco3)c2c1N,/,/,.,.,.,/
COC(=O)C1=C(C)OC(N)=C(C#N)C1c1cccnc1 (configuration not stated),.,.,?,.,.,/
N#Cc1nc(COc2ccc(Cl)cc2)oc1NCc1ccc2c(c1)OCO2,.,/,.,.,.,10µM
O=C(c1ccc(Cl)cc1)N1CCN(C(=O)C2CCCCC2)CC1,.,.,.,.,.,5.9µM
N#C[C@H](c1ccccc1)N1CCCN([C@@H](C#N)c2ccccc2)C1c1ccccc1O (some centres not stated),.,/,/,/,/,/
SMILES,NS1 inh,Pf growth 48h,Sm TGR block,CHX counter,Shiga inhibitor,Pf growth 96h
CCn1c(C)cc(/C=C2/SC(=O)N(C(C)C(=O)OC)C2=O)c1C (configuration not stated),.,.,.,48,106,.
Cc1ccc(-c2nc(NCCN3CCOCC3)c3ccccc3n2)cc1,.,/,.[11.4 µM],.,.,4.1µM
O=C(OCn1nnc2ccccc2c1=O)c1cc2ccccc2o1,.,.,.,.,.,.
c1ccc2c(c1)NC(c1ccncc1)n1c-2nc2ccccc21 (configuration not stated),.,2.6µM,.,.,.,.
COC(=O)c1cccc(NC(=O)COC(=O)CSc2nc(C)cc(C)n2)c1,.,.,.,.,.,.
CCN(CC)S(=O)(=O)c1ccc(OC)c(NC(=S)Nc2cccc(C)c2C)c1,.,.,.,24.0,.,.
C/C(=N\Nc1ccc(S(=O)(=O)Nc2ccccc2)cc1[N+](=O)[O-])c1ccc(N2CCOCC2)cc1,.,?,/,.,.,?
Cc1cc(C)n(-c2ncnc3sc4c(c23)CCCC4)n1,.,.,.,.,.,13µM
COc1ccc(N2CCN(c3c(S(=O)(=O)c4ccccc4)cnc4ccc(OC)cc34)CC2)cc1,?,8.3µM,.,.,.,4.1µM
Clc1ccccc1/C=C/c1nc(-c2ccccn2)no1,.,2.1µM,.,.,.,.
COc1coc(/C=C/C(=O)O)cc1=O,?,.,.,.,.,.
CC(C)(C)[C@@H]1C=C(C(=O)N2CCN(Cc3ccc4c(c3)OCO4)CC2)O[C@H](OCc2ccc(CO)cc2)C1,.,10µM,.,.,.,12µM
COc1ccc(C(=O)/C=C/Nc2c(C)n(C)n(-c3ccccc3)c2=O)cc1OC,.,?,?,.,.,.
CCOC(=O)CSc1nnc(-c2ccco2)n1-c1ccc(C)cc1,.,.,?,.,.,.
CCOC(=O)C1CCCN(S(=O)(=O)c2ccc3c(c2)CC(C)N3C(=O)C2CC2)C1 (configuration not stated),.,.,.,.,.,10.4µM
O=C(CSCC(=O)N1CCOCC1)Nc1nc(-c2ccc3c(c2)OCO3)cs1,.,/,.,33,.,.
Cc1ccc(C2Nc3ccccc3C(=O)N2Cc2ccco2)cc1 (configuration not stated),.,?,.,.,.,15µM
CC1CC(OP(O)(=S)c2ccc(N(C)C)cc2NC(=O)c2cccs2)CC(C)(C)C1 (configuration not stated),.,.,.,31,.,.
CN(C)S(=O)(=O)Nc1ccc(Br)cc1F,.,.,.,.,.,/
Cc1ccc(/C=C/c2nc3ccccc3c(=O)[nH]2)cc1,.,.,.,54,71,.
Cc1cccc(C(=O)NC(=O)Nc2ccc(-c3cc(C(F)(F)F)nn3-c3ccccc3)cc2)c1,/,/,.,/,/,/
CN(C)c1ccc(/C=N/NC(=O)C(=O)/C=C2\NC3(CCCC3)Cc3ccccc32)cc1,?,?,.,.,.,2.6µM
NS(=O)(=O)c1ccc(CNC(=S)Nc2ccc(F)c(Cl)c2)cc1,/,.,?,.,.,?
CCN1CCN(Cc2ccc(NC(=O)c3ccc(C)c(NC(=O)c4nccn4C)c3)cc2C(F)(F)F)CC1,.,?,.,.,.,.
C/C(=N\NC(=O)c1ccn[nH]1)c1cn(C)nc1C,.,.,.,44,117,.
SMILES,NS1 inh,Pf growth 48h,Sm TGR block,CHX counter,Shiga inhibitor,Pf growth 96h
C#CCOCCOCCOCCNc1nc(N2CCN(C(=O)[C@H]([C@@H](C)CC)n3cc([C@@H](N)CO)nn3)CC2)nc(N2CCN(C(=O)[C@H]([C@@H](C)CC)n3cc([C@@H](N)CC(C)C)nn3)CC2)n1,.,?,35.5µM,.,.,?
CC(C)c1nnc(NC(=O)COc2ccc3c(c2)OCO3)s1,.,.,.,.,.,.
CC1CCN(C(=O)COC(=O)c2n[nH]c3ccccc23)CC1,.,.,?,41.0,79.3,.
CCOC(=O)c1ccc(NC(=O)NC2CC3CCC(C2)N3Cc2nnnn2C(C)(C)C)cc1 (configuration not stated),.,2.1µM,.,.,.,.
CCc1ccc(C(=O)NCc2cnn(C)c2)s1,/,.[5.75 µM],.,.,37,.
CC(C)COCC(CN(Cc1ccccc1)c1ccccc1)N1CCCC1 (configuration not stated),.,11µM,.,.,.,?
O=C(CC(=O)Nc1cccc(Cl)c1)N/N=C\c1ccccc1,.,.,.,.,.,?
O=C(CSc1nnnn1Cc1ccccc1)NCCc1ccccc1,.,.,.,.,.,.
C/C(=N/Nc1ccc([N+](=O)[O-])cc1)c1ccc(C)cc1C,/,.,.,42.1,93.8,.
